# Many of the other results were omitted from the sample, so hits are more common in it than they were.
# RGS4 inhibitor: Inhibitors of Regulator of G Protein Signaling (RGS) 4: qHTS; Regulator of G-protein signaling 4 (Homo sapiens), P49798; Transcreener GDP fluorescence polarization, RGS4-accelerated GTP hydrolysis; AID 504845, 2011; actives 0.039% (n = 390,000); Potency, µM (doses to about 114 µM), usual class: inhibitors; note: nearly all actives have a fitted effect of over 75% in size
#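 MLSMR compounds (23 nl, pin-transferred) preincubated 10 min at room temperature with a 500nM (2x) first reagent, then RGS4 at 900nM (2x) plus Transcreener GDP mix added; fluorescence polarization (620/688 nm) read before and after 90 min at 30 °C.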
# ClpP mod: qHTS Assay for Activators of ClpP. ATP-dependent Clp protease proteolytic subunit (Bacillus subtilis (strain 168)), P80244. purified B. subtilis ClpP, FRET peptide cleavage, 20 min. Potency, µM (doses to about 57.5 µM). actives 1.9% (n = 340,000). AID 651965, 2013; active = well fitted falling curve with a large enough effect; inconclusive = small, poorly fitted or top-dose-only effect; inactive = no such curve, though single readings can be large or run the other way; note: the source files actives as falling curves though it sought activators and does not explain the sign; nearly all actives have a fitted effect of over 65% in size
#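 Buffer: 100 mM Tris/HCl pH8, 100 mM KCl, 0.05% low protease BSA, 2.5% glycerol, 0.01% Tween-20. ClpP 10 microg/mL final; 20 min RT; delta FRET normalized to ADEP and DMSO controls.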
# LDHA inh: qHTS assay for inhibitors of human lactate dehydrogenase. purified LDHA, NADH/diaphorase-resazurin fluorescence; stronger effect = lower value. activity change, % (values are at about 110 or 230 µM). actives 0.15% (n = 480,000). AID 1347041, 2019; in the data active = activity change below about -30%; inconclusive = mostly about -25% to -30%
#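 Human LDH5 (2 nM) was incubated with 0.06 mM NADH and 0.2 mM pyruvate for 5 min at room temperature in Tris pH 7.4. Remaining NADH was coupled through diaphorase/resazurin, and resorufin fluorescence was read at 0 and 20 min.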
# Mito fusion yeast: qHTS Assay for Small Molecule Inhibitors of Mitochondrial Division or Activators of Mitochondrial Fusion | S. cerevisiae fusion-defective mutant growth rescue, CellTiterGlo 48 h | Potency, µM (titrated, usually from 46.1 µM), most hits filed as activators | actives 0.23% (n = 320,000) | AID 485298, 2010; note: nearly all actives have a fitted effect of over 45% in size
#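 Growth-rescue viability read-out: after 48 h at the non-permissive 37C in glycerol/ethanol YPEG, yeast mitochondrial fusion mutants are measured by CellTiterGlo luminescence; compounds (23 nl pinned per well) restoring growth score as division inhibitors or fusion activators.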
# IDH1 R132H inh: qHTS for Inhibitors of mutant isocitrate dehydrogenase 1 (IDH1): qHTS; actives 0.093% (n = 390,000); Isocitrate dehydrogenase [NADP] cytoplasmic (Homo sapiens), O75874; AID 602179, 2012; Potency, µM (highest dose often 76.6 µM), most hits filed as inhibitors; IDH1-R132H enzyme, NADPH consumption, diaphorase/resazurin fluorescence; note: nearly all actives have a fitted effect of over 65% in size
#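 IDH1-R132H (0.5 ug/mL) preincubated 30 min with compound, then NADPH (0.016 mM) and alpha-KG (2 mM) added; 80 min at RT, pH 7.5. Remaining NADPH coupled via diaphorase/resazurin to fluorescence (540/590 nm); concentration-response curves normalized to no-enzyme control.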
# ASM inhibitor: Inhibitors of Secretory Acid Sphingomyelinase (S-ASM): qHTS; placental ASM, HMU-PC fluorogenic substrate, 60 min; Potency, µM (highest dose often 57.5 µM), most hits filed as inhibitors; actives 0.006% (n = 340,000); AID 504937, 2011
# Target sequence (P17405 47-631 limits assumed): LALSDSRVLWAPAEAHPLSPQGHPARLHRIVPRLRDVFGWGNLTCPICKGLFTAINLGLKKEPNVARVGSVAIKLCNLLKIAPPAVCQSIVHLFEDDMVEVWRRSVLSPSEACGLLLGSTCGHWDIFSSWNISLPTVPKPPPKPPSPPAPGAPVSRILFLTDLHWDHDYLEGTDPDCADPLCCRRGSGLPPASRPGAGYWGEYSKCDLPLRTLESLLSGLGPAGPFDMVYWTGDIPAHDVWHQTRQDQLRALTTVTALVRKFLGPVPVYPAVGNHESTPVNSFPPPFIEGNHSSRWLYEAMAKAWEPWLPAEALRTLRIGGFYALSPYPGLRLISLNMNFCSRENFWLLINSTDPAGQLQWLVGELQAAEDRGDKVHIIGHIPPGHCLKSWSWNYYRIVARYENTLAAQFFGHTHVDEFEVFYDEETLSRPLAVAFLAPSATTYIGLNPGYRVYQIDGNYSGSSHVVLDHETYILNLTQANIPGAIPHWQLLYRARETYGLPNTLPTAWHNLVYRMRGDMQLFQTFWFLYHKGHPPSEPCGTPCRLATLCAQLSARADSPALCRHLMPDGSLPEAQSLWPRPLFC
#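 Human placenta-derived ASM preincubated with compound 10 min at room temperature, then reacted with 9 uM (final) fluorogenic HMU-PC substrate for 60 min at 37 C. Stop solution raises pH to 10; fluorescence read at Ex 386/Em 447 nm.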
# Hits are given with their value; 0 = inactive; ? = inconclusive; - = not tested or not shown; ! = repeats disagree. Unless noted, calls come from the whole dose curve; as a rule, active = well fitted curve in the direction sought with a large enough effect; inconclusive = small, poorly fitted or top-dose-only effect, or another doubt; inactive = no such curve, though single readings can be large; an effect the other way counts as inactive or inconclusive.
SMILES,RGS4 inhibitor,ClpP mod,LDHA inh,Mito fusion yeast,IDH1 R132H inh,ASM inhibitor
Cc1cc(C)c2c(n1)nn1c(NCCCN(C)C)cc(C)nc21,0,0,0,0,0,0
Cc1nc2ccc(C(=O)Oc3cccc4cccnc34)cc2nc1C,-,-,0,-,-,-
CC1=C(C)CC(C(=O)Nc2ccc3c(c2)CCC3)C(C(=O)O)C1 (stereo not given),-,-,0,-,-,-
O=C(Nc1ccccc1F)N(CCCN1CCOCC1)Cc1cc2cc3c(cc2[nH]c1=O)OCCO3,0,20µM,0,0,0,0
COC(=O)c1ccccc1NC(=O)N1CCN(C(=O)c2ccco2)CC1,0,22.4µM,0,0,0,0
CC(C)Cc1nc(N2CCN(C(=O)C(C)C)CC2)c(C#N)c2c1CCC2,0,20µM,0,?,0,0
CN1CCN(CCOCCOc2ccc(Br)cc2Cl)CC1,0,0,-38,0,0,0
CCN(CC)C(=O)c1ccc2nc(-c3ccccc3)c(-c3ccccc3)nc2c1,0,25.1µM,0,0,0,0
O=C(Cc1ccccc1)NCC(=O)OCC(=O)c1ccc2ccccc2c1,0,28.2µM,0,-,-,-
COc1ccc2[nH]c3c(NCc4ccco4)ncnc3c2c1,0,16µM!,0,0,0,0
Oc1cccc(-c2nc(-c3cccs3)c(-c3cccs3)[nH]2)c1,0,25µM,0,-,0,-
O=[N+]([O-])c1cc(C=NN2CCCCCC2)ccc1Cl,0,28µM,0,-,0,0
CCCCNC(=O)c1nn(-c2ccc(CC)cc2)nc1CO,0,?,0,-,0,-
CSc1nn(CCN(C)C)c2nc3sc4c(c3c(=O)n12)CCCC4,-,-,0,-,-,-
CC1(C)[C@@H](O)CC[C@]2(C)[C@H]3C(=O)C=C4[C@@H]5C[C@@](C)(C(=O)O)CC[C@]5(C)CC[C@@]4(C)[C@]3(C)CC[C@@H]12,0,0,0,0,0,0
O=C(Cn1cc(C(F)(F)F)ccc1=O)c1ccc(C2CCCCC2)cc1,-,-,0,-,-,-
CC(CCc1ccccc1)NC(=O)/C=C/c1ccccc1 (stereo not given),0,0,0,0,0,0
COc1ccccc1CCN1CNc2c(c(=O)[nH]c(=O)n2-c2ccc(Cl)cc2)C1,-,-,0,-,-,-
COc1ccccc1NC(=O)CCCNC(=O)Cn1cnc2sc(C)c(C)c2c1=O,0,28µM,0,0,0,0
CN(c1ccccc1)c1nc(N2CCCC2)nc(-n2ccnc2)n1,0,0,0,0,0,0
C=CCOc1ccc(C(=O)NCCC2=CCCCC2)cc1,-,-,0,-,-,-
COc1cc(-c2nnc(CSc3nnc(Nc4ccc(Oc5ccccc5)cc4)s3)o2)cc(OC)c1OC,0,25.1µM,0,0,0,0
Cc1ccc(CC(=O)N2CCN(c3ccccn3)CC2)cc1,0,22.4µM,0,0,0,0
Cc1cccc(NC(=S)NNC(=O)COc2ccc(Cl)cc2Cl)c1,?,0,0,22µM,0,0
Nc1ccccc1Nc1ccccc1,0,28µM,0,0,0,0
SMILES,RGS4 inhibitor,ClpP mod,LDHA inh,Mito fusion yeast,IDH1 R132H inh,ASM inhibitor
O=C(O)c1cc([N+](=O)[O-])ccc1NCCCc1ccccc1,0,0,0,8.2µM,0,0
N#CC1(C#N)C(C(N)=O)C1c1ccccc1 (stereo not given),0,0,0,0,0,0
CN(CCOc1ccc(F)cc1)C(=O)c1n[nH]c(=O)c2ccccc12,-,-,0,-,-,-
O=C(Cn1c(=O)[nH]c2ccccc2c1=O)N1CCN(c2cccc(Cl)c2)CC1,0,32µM,0,0,0,0
CCCCn1nnc(NC(=O)c2ccc(-c3cccc(Cl)c3)o2)n1,0,32µM,0,0,0,0
COCCN(Cc1cn(C)nc1-c1ccccc1F)C(C)C,0,-,0,5.6µM,0,0
CCn1c(SCC(=O)Nc2ccc3c(c2)OCCO3)nc2c(-c3ccccc3)csc2c1=O,-,-,0,-,-,-
COc1cc(/C=C2\SC(N3CCCCC3)=NC2=O)cc(OC)c1OC,0,-,0,5µM,0,0
CCOc1ccccc1C(C)N (stereo not given),-,-,0,-,-,-
CCCCNC(=O)Cc1n[nH]c(=O)c2ccccc12,-,-,0,-,-,-
Cc1ccc2c(C)nc(Nc3nc(CSc4ncccn4)cc(=O)[nH]3)nc2c1,-,-,0,-,-,-
COc1cc2[nH]c3c(N4CCN(c5ccc(Cl)cc5)CC4)ncnc3c2cc1OC,0,25µM,0,0,0,?
Cn1c2ccccc2c2ncn(Cc3ccco3)c(=O)c21,0,31.6µM,0,0,0,0
Cc1ccc2[nH]c(C(=O)O)cc2c1,-,-,0,-,-,-
c1ccc(-c2nnc(-c3c[nH]c4ccccc34)nc2-c2ccccc2)cc1,0,0,0,0,0,0
Cc1[nH]nc(-c2ccc(S(=O)(=O)N3CCN(c4ccccc4)CC3)s2)c1C,-,-,0,-,-,-
Cc1c(C(=O)NC2CCN(Cc3ccccc3)C2)oc2c(Cl)cccc12 (stereo not given),0,-,0,3.5µM,0,0
COc1ccc(NC(=S)NNC(=O)COc2ccc(Cl)cc2Cl)cc1,0,0,0,0,0,0
O=C(Cc1ccccc1)NCCn1ccc2ccccc21,0,0,0,0,0,0
COc1ccc(/C=C2\SC(N3CCCCC3)=NC2=O)cc1,0,0,0,0,0,0
Cc1ccc(Oc2nc(-c3ccccc3)ncc2S(=O)(=O)c2ccc(C)cc2)cc1,0,22µM,0,0,0,0
COc1ccc(Cl)cc1NC(=S)NCc1cccs1,0,-,0,0,0,0
O=C(Nc1ccccc1)c1ccccc1N=Cc1cccc(O)c1,0,-,0,0,0,0
O=C(CNC(=O)c1ccccc1)NCC(=O)OCC(=O)c1ccc2ccccc2c1,0,0,0,-,-,-
Cc1ccc(-n2nc(CO)c(C(=O)NCc3cccs3)n2)cc1C,0,28µM,0,-,0,-
C=CCn1c(-c2ccc(OC)cc2)nc2nc3ccccc3nc21,0,25µM,0,0,0,0
COc1ccc(NC(=O)Nc2cc3oc4ccccc4c3cc2OC)cc1,0,0,0,0,0,0
CSc1nc2n(n1)C(c1ccccn1)C1=C(CC(C)(C)CC1=O)N2 (stereo not given),0,25µM,0,0,0,0

# Source: PubChem BioAssay (National Center for Advancing Translational Sciences (NCATS))
